Screening data (PubChem)
This excerpt belongs to a sample that is enriched for hits.
Ba CapD inh: CapD enzyme inhibition; z-score (no concentration beside the values); purified CapD enzyme, fluorescence intensity read-out; hits give low values; 140,000 compounds, 0.23% hits; in the data active = z-score mostly below about -2.9, no sharp cut-off; inactive = mostly above about -1.9
Large screens that a line does not name were inactive.

CNC(=O)c1cccc(Oc2ccccc2)c1	none
Cc1ccc(CNC(=O)CCc2c(C)nc3c(c2C)c(=O)n(C)c(=O)n3C)cc1	none
COc1ccc(-n2nc(C(=O)N(C)c3ccccc3)c3c4ccccc4n(C)c3c2=O)cc1	Ba CapD inh -4.3
O=C(Oc1ccc([N+](=O)[O-])cc1)OC12CC3CC(CC(C3)C1)C2	none
S=C(NCc1ccccc1)N/N=C/c1ccco1	none
Cc1ccc2[nH]cc(CCNC(=O)OCc3c(F)cccc3Cl)c2c1	none
CN1CCN(Cc2ccc(O)c3ncccc23)CC1	Ba CapD inh -4.84
NC(=O)CSc1nnc(Cc2cc(=O)[nH]c(=O)[nH]2)n1-c1ccccc1	Ba CapD inh -5
Cn1nc(-c2ccccc2)c(C(=O)Nc2ccc(Cl)c(Cl)c2)c1Cl	none
O=C1OC/C(=C(/O)c2ccccc2)C1=O	none
Cc1noc(C)c1S(=O)(=O)N(CCC#N)Cc1ccccc1	none
COc1cc(C2Nc3cc(C)ccc3NC3=C2C(=O)CC(c2ccccc2)C3)cc(OC)c1OC (stereo unspecified)	none
COc1ccc(-n2nc(C(=O)N(C)Cc3ccccc3)c3c4ccccc4n(C)c3c2=O)cc1	none
Cc1ccc(S(=O)(=O)NC(=O)Nc2ccccc2C(=O)N2CCC(c3c[nH]c4ccccc34)CC2)cc1	none
CC(=O)Oc1ccc(N(C(C)=O)S(=O)(=O)c2ccc3ccccc3c2)cc1	none
CCN1/C(=C\C(=S)Nc2ccccc2)Sc2ccccc21	Ba CapD inh -4.38
COc1ccc(CCNC(=O)C(C(C)C)N2C(=O)c3ccccc3C2=O)cc1 (stereo unspecified)	Ba CapD inh -4.8
CC(CCc1ccccc1)N1C(=O)c2ccccc2C1C(=O)NCCc1ccccc1 (stereo unspecified)	none
CCOC(=O)c1c[nH]c(=S)[nH]1	none
COc1ccc(C2(C(F)(F)F)NC(=O)C3=C(CC(C)(C)CC3=O)O2)cc1 (stereo unspecified)	none
c1ccc(-c2ncc(-c3ccncn3)c(-c3ccncc3)n2)nc1	none
O=C(NCc1cccs1)c1cc(-c2ccco2)on1	none
N#Cc1c(C(F)(F)F)cc(-c2ccc(Cl)cc2)nc1Sc1ccccc1	none
CC(=O)Nc1nonc1N1CCCC1=O	none
C/C(=C\c1nsc(Nc2ccccc2)n1)NCCc1ccccc1	none
CCCCn1c(O)c(C#N)c(C)c(N=Nc2ccc(OC)cc2)c1=O	none
CC1(C)CC(=O)C2=C(C1)OC(N)=C(C#N)C2c1ccc(-c2cc([N+](=O)[O-])ccc2Cl)o1 (stereo unspecified)	none
c1cncc(-c2ncc(-c3nc4ccccc4o3)c(-c3ccncc3)n2)c1	none
O=C1C=CC(=O)C(c2ccc(C(=O)O)cc2)=C1	Ba CapD inh -8
C=CCc1ccc(O)c(OC)c1	Ba CapD inh -10
CCOC(=O)CN1CCN(c2ccc(C(F)(F)F)cc2N)CC1	none
O/N=C1/CCCc2occc21	none
COc1ccc(/C=C2/SC(=S)N(CCC(=O)N3CCN(C4=NC(=O)/C(=C\c5ccc(C)cc5)S4)CC3)C2=O)cc1	none
COc1ccc(-c2c(C#N)c(N)nc(SC3CCCCC3=O)c2C#N)cc1 (stereo unspecified)	none
COc1ccc(/C=N/NC(=O)c2ccc3nonc3c2)cc1C	none
COC(=O)c1ccc(Oc2cccc(C(F)(F)F)c2)nc1	none
O=C(O)CCC(=O)N1CC=C(n2c(=O)[nH]c3ccccc32)CC1	none
CN1C(=O)/C(=C\C(=O)c2cccs2)c2ccccc21	none
CN(C)/C=C1\CCCc2ccccc2C1=O	Ba CapD inh -4.1
CC(C)CS(=O)(=O)C1=NN2C(=N)/C(=C\c3ccco3)C(=O)N=C2S1	Ba CapD inh -4.13
CC(Oc1ccc(Br)cc1)C(=O)NCc1ccncc1 (stereo unspecified)	none
CCOC(=O)c1nonc1N	none
CCC(=S)/C=C1/Sc2ccc(Cl)cc2N1CC	none
COc1cccc(C(=O)c2sc(NC(C)C)nc2N)c1	Ba CapD inh -4.25
O=C(N/N=C\c1cn(-c2ccccc2)nc1-c1ccccc1)c1ccc(Br)cc1	none
O=S(=O)(Nc1ccccc1CO)c1ccc(F)cc1	none
CN(C)C(=O)/C(=C/C=C/c1ccccc1)NC(=O)c1ccccc1	none
O=C(Nc1cccnc1)c1ccc(Br)o1	none
Cc1c(-c2csc(-c3ccno3)n2)sc2ccccc12	Ba CapD inh -3.5
Cc1c(-c2csc(CS(=O)(=O)C(C)(C)C)n2)sc2ccccc12	none
O=C(CSc1cn(Cc2ccccc2)c2ccccc12)N1CCCC1	none
O=c1c2sc3ccccc3c2n(CCN2CCOCC2)c(=O)n1Cc1ccccn1	none
CC(=O)Oc1ccc(/C=C2/C(=N)N3C(=NC2=O)SN=C3SC(C)C)cc1	none
COc1cc(CNc2ccccc2SC)ccc1O	none
COc1ccc(CNC(=O)c2c[nH]c3ccccc23)cc1	none
Cc1c(C(=O)N(C)Cc2ccccc2)sc2nc3n(c(=O)c12)CCCC3	none
COC(=O)c1scc(S(=O)(=O)c2ccc(Cl)cc2)c1C	none
Cc1ccccc1NC(=O)c1cccn(Cc2cccc(C(F)(F)F)c2)c1=O	none
O=C1/C(=C/c2cc([N+](=O)[O-])cc(Br)c2O)SC(=S)N1c1ccc([N+](=O)[O-])cc1	none
COc1cccc(/C=N/NC(=O)CNc2ccccc2)c1	none
O=C1OC/C(=C(\O)c2ccc(Cl)cc2)C1=O	Ba CapD inh -5.4
S=C(N/N=C\c1ccco1)Nc1ccccc1	none
Cc1c(C(=O)N2CCOCC2)sc2nc(SCC#N)n(CCc3ccccc3)c(=O)c12	none
COc1ccc(SCCC(=O)NCc2ccncc2)cc1	Ba CapD inh -2.1
CC(C)CCNC(=O)c1ccc2c(=O)n(Cc3ccc(Cl)cc3)c(=S)[nH]c2c1	none
CC1CCN(S(=O)(=O)N2CCCC(C(=O)Nc3ccccc3C(=O)c3ccccc3)C2)CC1 (stereo unspecified)	none
CC(=O)N(C(C)=O)c1cc(C(=O)O)ccc1Sc1ccc(Br)cc1	Ba CapD inh -11
O=C(CNS(=O)(=O)c1ccccc1Cl)Nc1ccc([N+](=O)[O-])cc1	none
O=C(NCc1ccc2c(c1)OCO2)C(F)(F)F	none
Cc1cc2nc3s/c(=C/c4cc5c(cc4Br)OCO5)c(=O)n3c2cc1C	none
CSc1ccc2c(c1)c(=O)nc1n2CCCCC1	none
COC(=O)c1ccccc1NC(=O)c1cc(-c2ccco2)on1	none
O=C(O)CN1C(=O)/C(=C\c2cc([N+](=O)[O-])cc(Br)c2O)SC1=S	Ba CapD inh -7.9
CC12CN3CC(C)(CN(C1)C3c1cccc(Br)c1)C2O (stereo unspecified)	none
COc1cccc(OCC(=O)Nc2ccc(OC(C)=O)cc2C(=O)O)c1	Ba CapD inh -10.2
CCc1ccc(C2=CC(=O)C=CC2=O)cc1	none
O=C(c1ccc(S(=O)(=O)NC2CCCc3ccccc32)s1)N1CCCC1 (stereo unspecified)	none
COc1ccc(CNC(=O)/C(=C\c2ccccc2OC)c2ccccc2)cc1	none
O=C1CC(c2ccccc2)CC2=C1C(c1ccccc1)Nc1ccccc1N2 (stereo unspecified)	none
Oc1ccc(CN2CCOCC2)c2cccnc12	none
CN1C(=O)C(=Cc2ccc(-c3cccc(C(=O)O)c3)o2)C(=O)N(C)C1=S	none
COc1ccc(/C=C(\C#N)C(N)=O)cc1OC	none
CCCCCCc1cc2cc(-c3cc4c(c(C)[nH]3)c(=O)oc3cc(=O)c(CCCCCC)cc34)c(=O)oc2cc1O	none
Oc1ccc(-c2nc3ccccc3[nH]2)cc1	none
C=CCN1C(=O)NC(=O)/C(=C/C=C/c2ccccc2)C1=O	none
O=C(N/N=C/c1ccccn1)c1ccc([N+](=O)[O-])o1	Ba CapD inh -4.3
COC(=O)c1ccc(-c2ccc(/C=C3\C(=O)N(c4cccc(C(=O)O)c4)N=C3C(F)(F)F)o2)cc1	none
CCOc1ccc(C=C(C#N)C#N)cc1	none
O=C(ON1C(=O)CCC1=O)c1ccc(Cl)cc1Cl	Ba CapD inh -3.96
CC(C)c1ccc(C2/C(=C(\O)c3ccccc3)C(=O)C(=O)N2CCCN2CCOCC2)cc1 (stereo unspecified)	none
COC(=O)C(=C/C=C/c1ccccc1)C(=O)OC	Ba CapD inh -4.48
CSCCNC(=O)NCCNc1ccc([N+](=O)[O-])cn1	none
CCCNC(=O)c1cc(-c2ccco2)on1	Ba CapD inh -4.7
